Assay results taken from PubChem BioAssay AID488969 (Vanderbilt High Throughput Screening Facility, 2010).
Over roughly 110,000 compounds, “z-score” has its median near -0.1; the highest 2% begin near 2. Shown is part of a subset that was picked to be rich in the highest values. Activity calls are given as the source filed them.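 How the source made its calls: active means z-score in the third read window above 3 or below -3; inactive means the rest.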

Each compound was assayed against Metabotropic glutamate receptor 8 (Rattus norvegicus) (UniProt P70579) (assay: rat mGluR8 modulators via GIRK flux, primary screen, cell-based, thallium flux, HTS (AID 488969)). Details: HEK293 rat mGluR8, GIRK (G protein-gated inwardly rectifying potassium channel) thallium flux, FluoZin2; at 10 µM; stronger effect = higher value; submaximal glutamate (EC20) added with thallium.
Metabotropic glutamate receptor 8 (Rattus norvegicus), sequence (P70579 whole entry, looked up): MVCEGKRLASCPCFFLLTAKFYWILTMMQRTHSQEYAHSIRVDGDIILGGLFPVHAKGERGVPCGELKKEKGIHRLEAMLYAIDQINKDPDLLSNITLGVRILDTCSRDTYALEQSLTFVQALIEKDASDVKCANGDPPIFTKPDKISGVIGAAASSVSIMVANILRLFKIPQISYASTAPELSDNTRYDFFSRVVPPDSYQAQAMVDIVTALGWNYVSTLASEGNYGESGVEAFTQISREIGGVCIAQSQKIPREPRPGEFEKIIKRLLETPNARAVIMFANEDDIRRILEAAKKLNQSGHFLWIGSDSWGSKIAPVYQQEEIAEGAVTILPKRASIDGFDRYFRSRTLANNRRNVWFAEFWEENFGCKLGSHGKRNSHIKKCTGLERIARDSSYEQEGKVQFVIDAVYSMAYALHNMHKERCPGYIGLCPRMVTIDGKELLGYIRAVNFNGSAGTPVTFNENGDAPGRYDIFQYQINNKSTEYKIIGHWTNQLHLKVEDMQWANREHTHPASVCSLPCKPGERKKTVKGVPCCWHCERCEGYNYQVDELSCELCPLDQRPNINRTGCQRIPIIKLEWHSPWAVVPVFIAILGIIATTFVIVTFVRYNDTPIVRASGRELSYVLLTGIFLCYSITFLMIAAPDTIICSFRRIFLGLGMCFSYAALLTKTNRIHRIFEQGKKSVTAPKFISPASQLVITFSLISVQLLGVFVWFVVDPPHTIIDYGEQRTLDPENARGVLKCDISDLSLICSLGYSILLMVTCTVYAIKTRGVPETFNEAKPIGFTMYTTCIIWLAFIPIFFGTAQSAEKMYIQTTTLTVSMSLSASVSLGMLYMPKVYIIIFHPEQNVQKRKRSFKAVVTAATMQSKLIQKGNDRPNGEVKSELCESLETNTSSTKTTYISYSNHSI
With `Nc1[nH]ncc1N=Nc1ccc(Cl)cc1` the z-score was -0.104. `Cc1ccc(-c2cc(-c3cccs3)[nH]n2)c(O)c1` gave a z-score of 2.77. In the case of `CN(C)CCNc1oc(COc2ccc(Cl)cc2)nc1C#N`, the z-score is reported as 1.5. With `Cc1ccc(NC(=O)C(c2ccccc2)C2CCCC2)cc1` (stereo not given) the z-score was 3.36 (active). In the case of `CCCCc1nc(NCc2ccccc2)c(C#N)c2c1COC(C)(C)C2`, the z-score is reported as 0.531. Work on `CCN1CCCC1CNC(=O)C(=O)Nc1cccc(OC)c1` (stereo not given) yielded a z-score of 2.04. For `O=C(O)c1ccc(NC(=S)NC2CCCCC2)cc1`, the z-score was 0.13. `COc1ccccc1NC(=O)c1ccc(COc2ccc3c(c2)CCC3)cc1` was tested, and the z-score was -0.228. In the case of `O=C(CCC(=O)Nc1ccccc1Cl)N/N=C/c1ccccc1`, the z-score is reported as -0.0425. `S=c1[nH]nc(-c2ccco2)n1/N=C/C=C/c1ccco1` showed a z-score of -0.366. `S=c1[nH]nc(-c2cc3ccccc3o2)n1Cc1ccccc1` was tested, and the z-score was 2.66. Compound `O=C(NC1CCCCC1)C(c1ccccc1)N(Cc1ccc2c(c1)OCO2)C(=O)c1cnsn1` (stereo not given) has a z-score of 2.16. For `O=C(Nc1nc(-c2ccc(Cl)s2)cs1)c1ccccc1`, the z-score was 0.171. Compound `CC1Cc2ccccc2N1C(=O)CCNS(=O)(=O)c1cccc2nsnc12` (stereo not given) has a z-score of 0.906. With `Cc1ccc(S(=O)(=O)Cc2ccc(C(=O)NCc3ccc4c(c3)OCO4)o2)cc1` the z-score was -0.326. `COc1ccc(/C=N/OCC(=O)N(Cc2ccc(OC)cc2)c2ccccc2C(=O)O)cc1` was tested, and the z-score was -0.615. In the case of `CSc1nc2nccc(-c3ccc(-c4ccccc4)cc3)n2n1`, the z-score is reported as -0.5. Work on `O=C(NC(=S)NCC1CCCO1)c1ccccc1Br` (stereo not given) yielded a z-score of 1.6. For `Cc1ccc(C(=O)NN(C)c2nc3ccccc3nc2C(F)(F)F)cc1`, the z-score was 0.198. `CCC(C)Cn1c(S(=O)(=O)O)nc2ccccc21` (stereo not given) showed a z-score of -0.238. `O=C(CCCc1nc(-c2ccc(Cl)cc2)no1)N1CCOCC1` was tested, and the z-score was 3.9 (active). For `Cc1ccc(NC(=O)CSc2nnc(CCCCCNC(=O)OC(C)(C)C)o2)c(C)c1`, the z-score was 0.493. With `CCCS(=O)(=O)N1CCC(C(=O)N2CCCC2)CC1` the z-score was -1.16. Work on `Cc1occc1-c1nnc(SCC(=O)NC(C)(C)C)n1C(C)c1ccccc1` (stereo not given) yielded a z-score of 0.32. `CCN(CC)CCn1c(NC(=O)c2ccc(Cl)cc2)nc2ccccc21` was tested, and the z-score was 4.18 (active). Compound `CCCCOc1c(Br)cc(/C=N/O)cc1OCC` has a z-score of 2.8. For `CCCn1c(SC(C(=O)Nc2cccc(OC)c2)c2ccccc2)nc2ccccc2c1=O` (stereo not given), the z-score was -0.276. In the case of `Cc1cc(C)cc(OCC(=O)N2CCCCCC2)c1`, the z-score is reported as -0.242. `CC(/C=N/n1c(-c2ccc(C)cc2)n[nH]c1=S)=C\c1ccco1` gave a z-score of 0.323. `O=C(NCCCn1ccnc1)C(Cc1ccc([N+](=O)[O-])cc1)N1C(=O)c2ccccc2C1=O` (stereo not given) gave a z-score of 2.67. `O=C(Nc1nnc(-c2ccc(Cl)cc2)o1)C1=COCCO1` was tested, and the z-score was 2.01. Compound `Cc1cc(=O)[nH]c(SCC(=O)NCCc2ccccc2)n1` has a z-score of 1.96. `N#Cc1c(NC(=O)CSc2nc(-c3ccccc3)cc(C(F)(F)F)n2)sc2c1CCC2` was tested, and the z-score was 0.0217. Work on `Cc1ccccc1C(=O)Nc1nnc(-c2ccc(F)cc2)o1` yielded a z-score of -0.035. With `CCOC(=O)c1c(NC(=S)Nc2ccccc2)sc2c1CC(C)(C)SC2` the z-score was -0.0674. `CC(C)c1ccc(S(=O)(=O)c2nnn3c2nc(N2CCCCC2)c2ccccc23)cc1` was tested, and the z-score was -0.645. `O=C(OCC#CCSc1nnc(-c2ccncc2)o1)c1cccs1` gave a z-score of -0.0957. For `CCOC(=O)c1c(NS(=O)(=O)c2ccc(Br)cc2)sc2c1CCC2`, the z-score was 16.1 (active). `CCOC(=O)CC12CN3CN(C1)CC(CC(=O)OCC)(C3)C2=O` showed a z-score of -0.0089. `COc1ccccc1NC(=O)c1ccc(S(=O)(=O)N(C)C)cc1` gave a z-score of -0.403. `O=C(c1ccc(Cl)cc1)c1cnc2ccccn12` showed a z-score of -0.0464. Compound `CCN(CC)S(=O)(=O)c1cccc(C(=O)N[C@H](C(=O)Nc2nc3ccccc3s2)C(C)C)c1` has a z-score of 0.326. `CCN(CC)C(=O)C(Sc1ccccc1)c1ccccc1` (stereo not given) was tested, and the z-score was 0.926. With `Cc1ccc(C)c(OCC(=O)N/N=C/c2c(C)nn(-c3ccccc3)c2Cl)c1C` the z-score was -0.185. For `CCc1cccc(CC)c1NC(=O)COC(=O)c1cccc(-c2ccc(OC(C)=O)cc2)c1`, the z-score was -1.91. With `Cc1ccc(SCc2nc3ccccc3[nH]2)cc1` the z-score was -0.0609. In the case of `COc1ccc(/C=C/C(=O)NC(=S)NN2CCCCC2c2cccnc2)cc1` (stereo not given), the z-score is reported as 0.454. For `CC(=O)c1ccc(NC2CC(O)C(O)CO2)cc1` (stereo not given), the z-score was 2.32. Work on `CC(NC(=O)NC1CCCCC1)C(c1cccs1)N1CCN(Cc2ccccc2)CC1` (stereo not given) yielded a z-score of -1.18. For `S=C(Nc1ccccc1Oc1ccccc1)Nc1cccc(Cl)c1Cl`, the z-score was 4.09 (active). For `CCOC(=O)c1sc(NC(=O)CN(CC)CC)c(C(=O)OCC)c1C`, the z-score was -0.132. `Cc1cccc(NC(=O)c2cc(NC(=O)c3ccccc3)ccc2N2CCCCC2)c1` was tested, and the z-score was -0.201. `Cc1cc(/C=C(\C#N)C(=O)NC2CC2)c(C)[nH]1` gave a z-score of 0.155. Work on `c1ccc(Oc2cccc(CN3CCCCC3)c2)cc1` yielded a z-score of -0.282. For `O=C(N/N=C/c1ccco1)c1cc([N+](=O)[O-])cc([N+](=O)[O-])c1`, the z-score was 0.778. Work on `O=C(CSc1nccc2ccccc12)N1CCN(c2ccccn2)CC1` yielded a z-score of -1.6. `CCN1C(=O)/C(=C\c2ccc3c(c2)OCO3)C(C(=O)OC)=C1C` gave a z-score of -0.35. `O=C(CCc1ccc(S(=O)(=O)N2CCOCC2)cc1)NN=C1CCCCCCC1` was tested, and the z-score was -0.592. In the case of `COc1ccccc1C(=O)NC(=S)Nc1ccc(NC(=O)c2cccs2)cc1`, the z-score is reported as 0.853. Compound `COc1ccc(-c2noc(CCC(=O)NCC3CCN(Cc4cccc(C)c4)CC3)n2)cc1` has a z-score of 0.183. For `CC(=O)N1CCCc2cc(S(=O)(=O)N(C)Cc3ccccc3)ccc21`, the z-score was 0.884. With `Cc1cccc(C)c1NC(=S)NC(=O)c1ccccc1F` the z-score was 7.93 (active). With `COc1ccc(C(=O)CSc2ccc(-c3ccco3)nn2)cc1` the z-score was 0.654. `COC(=O)NC(=S)Nc1ccc(Oc2ccc(Cl)cc2)c(Cl)c1` showed a z-score of 1.29. `O=S(=O)(c1ccc(S(=O)(=O)N2CCCC2)cc1)N1CCCCCC1` was tested, and the z-score was 0.224. `O=C(CCCN1C(=O)c2cccc3cccc(c23)C1=O)N1CCN(c2ccccn2)CC1` was tested, and the z-score was 0.0204. Work on `O=C(C1CCCN1S(=O)(=O)c1cccc2cccnc12)N1CCc2ccccc2C1` (stereo not given) yielded a z-score of -0.115. `Cn1c(=O)c(C(=O)Nc2cccnc2)c(O)c2ccccc21` was tested, and the z-score was 1.29. `C=CCNC(=S)N/N=C(\C)c1ccc(OC)cc1` gave a z-score of 2.03. In the case of `O=C(NCc1ccco1)c1sc2ccccc2c1Cl`, the z-score is reported as -0.649. `CCN(CCCNC(=O)CCNC(=O)Cn1cnc2ccccc2c1=O)c1ccccc1` gave a z-score of 0.554. Compound `Cc1cc2n(n1)C(c1cn(-c3ccccc3)nc1C)Nc1ccccc1-2` (stereo not given) has a z-score of -2.98. For `CCC1(C)OCC(Cn2c3ccccc3c3ccccc32)O1` (stereo not given), the z-score was 3.89 (active). Compound `Cc1cccc(C)c1NC(=O)C(NC(=O)c1ccccn1)c1ccccc1[N+](=O)[O-]` (stereo not given) has a z-score of 0.95. With `CCOc1ccccc1NC(=O)Nc1cccc(C(C)=O)c1` the z-score was 3.62 (active). `CCCCNc1c2c(nc3c(-c4ccccc4)c(C)nn13)CCC2` was tested, and the z-score was -0.294. For `O=C(Nc1nc(-c2cc3ccccc3oc2=O)cs1)c1ccc(Br)o1`, the z-score was 13.7 (active). With `COc1ccc(-n2c(C)nc3cc(C(=O)NCc4ccco4)ccc32)cc1` the z-score was 2.54. With `COc1ccccc1C(c1nnnn1C(C)(C)C)N1CCN(Cc2ccncc2)CC1` (stereo not given) the z-score was -0.332. With `O=C1Nc2ccccc2C12OCC1(CO2)COC2(OC1)C(=O)Nc1ccccc12` (stereo not given) the z-score was 3.45 (active). `Cc1cc(/C=C2\SC(=S)NC2=O)c(C)n1C` was tested, and the z-score was -0.121. `CCOc1ccc2nc(SC3CC(=O)N(c4ccc(C)cc4)C3=O)sc2c1` (stereo not given) showed a z-score of 0.0229. `CC(C)(C)NC(=O)Cn1nnc(-c2ccc(Cl)cc2)n1` gave a z-score of -0.11. In the case of `O=C1CCSc2ccc(Cl)cc2N1Cc1ccccc1`, the z-score is reported as -0.321. Compound `COc1ccc(CCNC(=O)C2CCCN(Cc3nc(-c4cccc(Cl)c4)oc3C)C2)cc1OC` (stereo not given) has a z-score of 1.07. `COc1nc(N2CCOCC2)nc(C)c1[N+](=O)[O-]` was tested, and the z-score was -0.535. In the case of `Brc1ccc(-c2nc(-c3cccnc3)no2)o1`, the z-score is reported as -0.481. Compound `COc1cccc(-c2nc(=S)c3c(n2Cc2ccco2)CCCC3)c1` has a z-score of 0.708. With `COc1ccccc1-n1cnnc1SCC(=O)N1CC(=O)Nc2ccccc21` the z-score was -0.0356. For `Cc1ccc(OCC(=O)N/N=C\c2ccncc2)c(C)c1`, the z-score was 1.4. In the case of `CCOC(=O)c1c(NC(NC(C)=O)C(Cl)(Cl)Cl)sc2c1CCCC2` (stereo not given), the z-score is reported as -2.34. `COc1ccc(S(=O)(=O)n2ccc(C)n2)cc1C` gave a z-score of -0.988. In the case of `CCCOc1ccc(C2(C(=O)O)CCCC2)cc1`, the z-score is reported as 0.219. For `CCOC(=O)C1=c2s/c(=C\c3cccnc3)c(=O)n2C(N)=C(C(=O)OC)C1c1cccnc1` (stereo not given), the z-score was 0.984. In the case of `CC(=O)c1ccc(N2Cc3ccccc3/C2=N\C(=O)Nc2ccccc2)cc1`, the z-score is reported as -0.211. `CCCc1nc(SCC(=O)Nc2nnc(CC)s2)c2c(C)c(C)sc2n1` was tested, and the z-score was -0.42. `CCn1c(NC(C)=O)nc2ccccc21` gave a z-score of -0.0713. `Cc1nc(NCCc2ccccc2F)c(C#N)c(C)c1[N+](=O)[O-]` gave a z-score of 0.24. Compound `O=C1Nc2ccccc2/C1=C\c1cccn1-c1ccc(OC(F)(F)F)cc1` has a z-score of 2.45. In the case of `O=c1cc(CO)occ1OCc1cccc(C(F)(F)F)c1`, the z-score is reported as 0.0103. With `O=C(c1ccccc1[N+](=O)[O-])N1CCC(Cc2ccccc2)CC1` the z-score was -0.0322. Compound `Cc1cccc(-n2c(C)nc3c(cnn3-c3ccc(F)cc3)c2=O)c1` has a z-score of 1.02. Work on `O=c1oc2ccccc2cc1-c1csc(NN=C2CCCCC2)n1` yielded a z-score of -0.185. With `C=CCCC(=O)Nc1nc(C)c(-c2csc(Nc3ccc(Cl)cc3Cl)n2)s1` the z-score was -0.203. `CC(Nc1cc(N2CCCC2)ccc1[N+](=O)[O-])c1ccccc1` (stereo not given) showed a z-score of -0.624. Work on `COCCCn1ccc(O)c(Cc2ccc(F)cc2)c1=O` yielded a z-score of -0.0433. In the case of `Cc1nn(-c2ccccc2)c(Cl)c1/C=C1\SC(=S)NC1=O`, the z-score is reported as -0.842. Compound `C=C(C)C1CC=C(C)/C(=N/NC(=O)CNc2ccc(C)cc2C)C1` (stereo not given) has a z-score of -0.284. Work on `Cc1nn2c(CN(C(=O)COc3ccccc3)c3ccccc3)nnc2c2ccccc12` yielded a z-score of -0.835. With `CCCN1C2=C(C(=O)CCC2)C(c2ccc(F)cc2)C2=C1c1ccccc1C2=O` (stereo not given) the z-score was -0.266.
